The list is not random: actives were taken first. Their share in the collection is about 12%.
FMDV inh – foot and mouth disease virus antiviral activity; FMDV antiviral cell-based qHTS; Potency, µM (top dose mostly 57.9 µM), for the others: at the top dose activity change, negative = inhibition, usual class: inhibitors; actives 1.2% (n = 410,000); calls by dose curve; tested in HEK293T cells; note: read-out not given here; potency is the fitted concentration of half-maximal effect; % is set by controls: 0 for no effect and ±100 for the full control effect; nearly all actives have a fitted effect of over 45% in size
Cycloheximide cs – counter-screen hit for Shiga toxin inhibitors, cycloheximide | max response, % | cell reporter, cycloheximide protein synthesis inhibition counterscreen | actives 12% (n = 300,000) | AID 2314; in the data active = max response mostly above about 13%, no sharp cut-off; inactive = mostly below about 14%; note: read at 38.3 µM for the half of the compounds with a filed dose; 0% is about no effect
Shiga toxin inh – blocks Shiga toxin action in Vero cells | actives 9.2% (n = 290,000) | Vero cells, Shiga toxin protein synthesis inhibition reporter | inhibition, % at 38.7 µM; in the data active = inhibition mostly above about 28%, no sharp cut-off; inactive = mostly below about 43%; note: 0% is about no effect
Sm TGR block – S. mansoni TGR enzyme inhibition; purified TGR, DTNB reduction, TNB absorbance 405 nm; Potency, µM (titrated, usually from 114 µM), inactives show at the top dose activity change, negative = inhibition, hits mostly inhibitors; actives 3% (n = 360,000); AID 485364; active = well fitted inhibition curve with a large enough effect; inconclusive = small, poorly fitted or top-dose-only effect; inactive = no such curve, though single readings can be large or run the other way; note: potency is the fitted concentration of half-maximal effect; % is set by controls: 0 for no effect and ±100 for the full control effect; nearly all actives have a fitted effect of over 60% in size
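First, TGR (20 nM dispensed) and NADPH were mixed with compound. Second, a 15 min room-temperature incubation followed. Third, further NADPH and then DTNB were added to start the reaction. Finally, TNB absorbance was monitored kinetically.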
* hit, by the source's call; ? = inconclusive; nt = no result shown; + = active, no number.

SMILES | FMDV inh | Cycloheximide cs | Shiga toxin inh | Sm TGR block
O=C(N/N=C1\C2CN3CCN(C2)CC1(c1ccccc1)C3)c1ccc(F)cc1 | 4.6% | 23.4* | 0.0 | -2.9%
Cc1ccc(NC(=O)/C=C/c2ccc([N+](=O)[O-])s2)cc1 | 0.0% | 25.6* | + | -4.9%
N#Cc1ccc(C(=O)N(Cc2ccco2)c2c(N)n(Cc3ccccc3)c(=O)[nH]c2=O)cc1 | -11.4% | nt | nt | -28.2%
CCn1nc(C(=O)Nc2ccc3nc(C)sc3c2)c2ccccc2c1=O | -7.6% | 18.6* | 30.4 | 0.8%
COc1ccccc1-c1noc(-c2ccc(NC3CCCC3)c([N+](=O)[O-])c2)n1 | 50.9% | nt | nt | -31.9%
O=C(CSc1ccc(Cl)cc1)NC1CCCC1 | 49.4% | 35.4* | 72.5* | 0.6%
Cc1ccc(NC(=O)c2cc(N3C(=O)C=CC3=O)ccc2N2CCOCC2)cc1 | ? | 8.1 | 15.2 | 0.708µM*
O=C(COc1cc(F)ccc1[N+](=O)[O-])Nc1ccc(N2CCCCC2)cc1 | ? | nt | nt | -10.8%
CC(C)c1ccccc1OCCCCCN1CCOCC1 | -20.7% | nt | nt | nt
O=C(Cn1c(=O)n(Cc2ccco2)c(=O)c2c3c(sc21)CCCC3)Nc1ccccc1 | -14.5% | 9.8 | -8.0 | 50.1µM*
Oc1[nH]c(=S)sc1C=C1N=c2ccccc2=N1 | 16.3% | 25.2* | 38.3* | -11.7%
O=C(NCCc1ccccc1)c1ccc(CSc2nc3ccncc3n2Cc2ccc(F)cc2)cc1 | -16.7% | nt | nt | 5.0%
CCCCCSc1nnc2c(n1)OC(CC)Nc1ccc(Br)cc1-2 (stereo not given) | -27.4% | nt | nt | -1.7%
O=C(Nc1ccc(C(F)(F)F)cc1)c1ccccc1 | 51.9% | nt | nt | 0.7%
CCOC(=O)c1ccc(-n2ncc(C(=O)OCC)c2N)cc1 | 22.8% | 21.3* | 33.5 | 0.0%
O=C(CSc1oc(-c2ccco2)nc1S(=O)(=O)c1ccccc1)NCC1CCCO1 (stereo not given) | 2.4% | -0.9 | 8.6 | 15.8µM*
Cc1ccccc1OCC(=O)OCc1cc(=O)n2nc(C3CCCCC3)sc2n1 | -1.9% | nt | nt | -1.1%
CC(=O)Nc1ccn(C2OC(C(COC(C)=O)NC(=O)C(C)NC(=O)OC(C)(C)C)C(OC(C)=O)C2OC(C)=O)c(=O)n1 (stereo not given) | nt | 1.7 | 16.0 | nt
O=C(/C=C/c1ccc2c(c1)OCO2)c1cccnc1 | -21.9% | 22.4* | 29.1 | ?
O=C(CSc1ccccc1)N1CCc2c([nH]c3ccccc23)C1c1ccc(Cl)cc1 (stereo not given) | -16.6% | nt | nt | 11.2%
NS(=O)(=O)c1ccc(NC(=O)/C=C/c2ccc3c(c2)OCO3)cc1 | 12.5% | 5.1 | 18.0 | 11.4%
Cc1ccc(NC(=O)c2ccc(NCCN)c([N+](=O)[O-])c2)cc1Cl | 11.7% | 4.4 | 21.7 | -11.0%
COc1cccc(NC(=O)Cn2c(=O)n(-c3ccc(Cl)cc3)c(=O)c3oc4ccccc4c32)c1 | 30.5% | nt | nt | 50.1%
CC1CCc2c(sc(/N=C/N(C)C)c2C#N)C1 (stereo not given) | 31.2% | 37.0* | 60.3* | -5.7%
CCn1ccc2c(OCC(=O)NCc3ccc(C)cc3)cccc2c1=O | -25.1% | nt | nt | -14.5%
SMILES | FMDV inh | Cycloheximide cs | Shiga toxin inh | Sm TGR block
C/C(CC(=O)Nc1cc(C)ccn1)=N\NC(=O)c1ccccc1C | 33.2% | 25.9* | 51.0* | 2.2%
COc1cc(/C=C2\CC(C(C)(C)C)C/C(=C\c3cc(OC)c(OC)c(OC)c3)C2=O)cc(OC)c1OC (stereo not given) | 14.1µM* | 9.0 | 33.7 | 1.7%
Cc1ccc(NC(=O)Cn2c(SCc3ccc(F)cc3)nc3cccnc32)cc1F | 25.2% | nt | nt | -5.1%
Cc1cc(Br)c(NC(=O)COC(=O)c2ccc[n+]([O-])c2)c(Br)c1 | -9.5% | nt | nt | nt
O=C(Nc1cccc(-c2nc3ncccc3o2)c1)c1ccc(-c2cccc(Cl)c2Cl)o1 | 11.2µM* | nt | nt | ?
COc1ccc(C(=O)Nc2ccnn2C2CCN(C(=O)c3cccnc3)CC2)cc1 | 6.8% | 30.1* | 60.5* | -14.0%
CCCOC(=O)Nc1nc2ccccc2o1 | 43.4% | 25.9* | 143.6* | -2.1%
CCOC(=O)c1c(C)[nH]c(C2=NNC(=Nc3ccccc3)SC2)c1C | 0.0% | 20.5* | 29.6* | -12.7%
CC(C)(C)C(=O)Nc1nc2ccc(S(C)(=O)=O)cc2s1 | 40.5% | 35.9* | 78.5* | 6.2%
COc1ccc(/C=C2\CCc3c2nc2ccccc2c3C(=O)O)cc1OC | -18.7% | 13.9 | 14.3 | -14.8%
Cc1oc(=O)c(NC(=O)c2ccccc2)cc1C(=O)c1ccccc1 | -21.9% | 63.7* | 100.8* | 22.4µM*
CCc1ccc(C2CC(=O)c3c([nH]c(C(=O)OCC4CCCCC4)c3C)C2)cc1 (stereo not given) | -12.2% | nt | nt | -1.3%
Cn1nccc1C(=O)N(CCN1CCCCC1)CC1CCCN(C2CCCC2)C1 (stereo not given) | 50.9% | 22.6* | 23.1 | -7.8%
CSc1ncccc1C(=O)NC1CCCc2c1cnn2-c1ccc(C)c(C)c1 (stereo not given) | 28.2µM* | 8.6 | -2.7 | -21.7%
Cc1cccc(CNC(=O)CS(=O)(=O)c2cccc3nsnc23)c1 | 34.0% | nt | nt | 0.5%
CC(C)n1c(O)c(C2c3cc(Cl)ccc3Oc3[nH]c(=O)n(C(C)C)c(=O)c32)c(=O)[nH]c1=O (stereo not given) | 3.55µM* | -8.8 | -26.2 | -34.6%
CC(C)CC(NC(=O)NC(CCC(=O)O)C(=O)O)C(=O)O (stereo not given) | -6.7% | -3.3 | -6.6 | nt
CCn1cc(C(C)NC(=O)Nc2ccc3c(c2)OCO3)c(C)n1 (stereo not given) | 26.9% | 5.8 | 15.9 | -13.3%
Cn1ccc2cc(S(=O)(=O)N3CCC(C(=O)NCCc4ccccc4)CC3)ccc21 | -13.4% | nt | nt | -3.0%
C#CC[N+]1(CC#Cc2ccccc2)CCCCC1 | -6.6% | -5.1 | 1.1 | ?
Cc1ccccc1Cc1nc2cccnc2n1C1CCN(C(=O)CC2NC(=O)c3ccccc32)CC1 (stereo not given) | -24.4% | nt | nt | nt
CC1=CC(C)(C)Nc2ccc(OC(=O)c3cccnc3)cc21 | 28.2µM* | 27.0* | 93.5* | -14.0%
CCC(=O)c1ccc(N2CCN(C(=O)c3cccs3)CC2)c(F)c1 | 1.4% | 21.3* | 22.1 | -16.1%
Cc1ccc(C)c(N2CCN(C(=O)CCc3nnc4n(C)c(=O)c5ccccc5n34)CC2)c1 | -18.3% | nt | nt | 2.6%
CC(C)CN(C(=O)c1ccc(N2CCCC2=O)cc1)c1c(N)n(Cc2ccccc2)c(=O)[nH]c1=O | -0.5% | nt | nt | 39.8µM*
SMILES | FMDV inh | Cycloheximide cs | Shiga toxin inh | Sm TGR block
Cc1ccc2nc(N(CCCN(C)C)C(=O)c3ccc4ncsc4c3)sc2c1 | -14.3% | 40.6* | 89.0* | 0.7%
COc1ccc2c(C)cc(N3CCN(c4ccc(F)cc4)CC3)nc2c1 | nt | -3.0 | -5.4 | -17.8%
Cc1cc(C)cc(-n2ccnc2SCC(=O)Nc2cccc3ccccc23)c1 | -23.0% | nt | nt | 8.4%
CC(C)(C)C(=O)CSc1ncnc2sc3c(c12)CCC3 | 1.4% | 43.9* | 67.4* | -3.1%
Cc1ccc(N/N=C/c2ccncc2)cc1 | 32.9% | 42.4* | 86.6* | 50.1µM*
Cn1ncc2c(N3CCN(c4ccccc4Cl)CC3)ncnc21 | -19.8% | nt | nt | 1.5%
Cc1ccnc(NCc2ccc(Cl)cc2)c1 | 15.4% | 24.8* | 48.7* | -9.1%
Cc1ccc2c(C(=O)CN3CCC(C(N)=O)CC3)c(C)[nH]c2c1 | nt | 0.6 | -5.3 | 35.5µM*
O=C(N/N=C1\CCCc2ccccc21)c1ccccc1Cl | 26.3% | 36.2* | 63.2* | -0.4%
O=C(N/N=C/c1cccnc1)c1cccc(N2CCCC2=O)c1 | 17.5% | 27.0* | 35.3 | 10.0%

Source: PubChem BioAssay
